Test results published in PubChem BioAssay (EPA / NIEHS).
Values joined by “and” are separate entries in the source; they are usually repeats but may differ in a detail not shown here. Identical values can stand only once. Inconclusive results are not listed. The source holds several records for some structures; these can differ, active in one and inactive in another. Active and inactive are the calls of the source. The calls were made as follows: active = hit-call score of the fitted dose curve at least 0.9, where 1 is the maximum; inconclusive = response in the unintended direction; inactive = score below 0.9.

Experiments:
[1] = target: Caspase-3 (Homo sapiens) (UniProt P42574); assay: NVS_ENZ_hCASP3: NovaScreen (NVS) Enzymatic Assay for human Caspase 3 (CASP3) (AID 2283139)
In short: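 Single-concentration screening at 25 uM in duplicate, with concentration-response follow-up to a 50 uM maximum for chemicals passing the threshold. Caspase-3 (human, E. coli-expressed) activity was read as substrate fluorescence after 1 h, with loss of signal relative to DMSO.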

[2] = target: human Caspase 8 (CASP8), CASP8 (gene 841) (UniProt Q14790); assay: NVS_ENZ_hCASP8: NovaScreen (NVS) Enzymatic Assay for human Caspase 8 (CASP8) (AID 2283146)
In short: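 The primary screen tested compounds in duplicate at a single 25 uM concentration, with actives followed up in concentration series. Activity of recombinant (E. coli) protease was measured by fluorescence 1 h post-dose, as signal loss against DMSO.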

[3] = target: human Acetylcholinesterase (AChE), ACHE (gene 43) (UniProt P22303); assay: NVS_ENZ_hAChE: NovaScreen (NVS) Enzymatic Assay for human Acetylcholinesterase (AChE) (AID 2283129)
In short: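 Actives from a duplicate single-point screen (25 uM) were followed up in concentration series. Enzyme activity read by absorbance (colorimetric) 0.33 hour after dosing, cell-free, normalized to DMSO, with loss of signal scored.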

[4] = target: human Elastase, ELANE (gene 1991) (UniProt P08246); assay: NVS_ENZ_hElastase: NovaScreen (NVS) Enzymatic Assay for human Elastase (AID 2283153)
In short: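 Concentration-response to 50 uM max, run singly for chemicals passing a threshold (e.g., 30% inhibition) in a duplicate 25 uM single-point screen. Neutrophil-derived human elastase, absorbance read-out of enzyme activity at 1.5 h; DMSO baseline.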

[5] = target: human AMP-activated Protein Kinase, alpha 1 (AMPKa1), PRKAA1 (gene 5562) (UniProt Q13131); assay: NVS_ENZ_hAMPKa1: NovaScreen (NVS) Enzymatic Assay for human AMP-activated Protein Kinase, alpha 1 (AMPKa1) (AID 2283130)
In short: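 Compounds were screened in duplicate at 25 uM, and those reaching ~30% inhibition were titrated up to 50 uM. The enzyme was recombinant human AMPKα1, and kinase turnover was read by fluorescence/mobility shift 1 h post-dosing as loss of signal versus DMSO.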

[6] = target: human Caspase 5 (CASP5), CASP5 (gene 838) (UniProt P51878); assay: NVS_ENZ_hCASP5: NovaScreen (NVS) Enzymatic Assay for human Caspase 5 (CASP5) (AID 2283137)
In short: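 Caspase 5 enzyme activity, detected as fluorescence signal loss, is measured in a biochemical format using E. coli-expressed protein. Reading occurs 2 hours post-dosing. Screening runs at 25 uM, with confirmed actives titrated to 50 uM maximum.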

[7] = target: human AKT serine/threonine Kinase 1 (AKT1), AKT1 (gene 207) (UniProt P31749); assay: NVS_ENZ_hAKT1: NovaScreen (NVS) Enzymatic Assay for human AKT serine/threonine Kinase 1 (AKT1) (AID 2283138)
In short: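 A biochemical assay with recombinant enzyme and specific substrate, read by fluorescence intensity with mobility-shift separation 1 hour after dosing. Actives from 25 uM duplicate screening were titrated up to 50 uM against DMSO baseline.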

[8] = target: human Beta-secretase (BACE), BACE1 (gene 23621) (UniProt P56817); assay: NVS_ENZ_hBACE: NovaScreen (NVS) Enzymatic Assay for human Beta-secretase (BACE) (AID 2283140);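 also: hits are inhibitors that reduce fluorescent substrate signal versus DMSO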
In short: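 Enzyme activity of SF9-produced BACE1 is measured cell-free by fluorescence, 1 hour post dosing, normalised to DMSO. Screening used 25 uM in duplicate, with concentration-response follow-up for actives.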

[9] = target: human Casein Kinase 1-delta (CK1D), CSNK1D (gene 1453) (UniProt P48730); assay: NVS_ENZ_hCK1D: NovaScreen (NVS) Enzymatic Assay for human Casein Kinase 1-delta (CK1D) (AID 2283148)
In short: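 Recombinant human CK1-delta, cell-free; fluorescent substrate with electrophoretic mobility-shift separation of product, read 1 h after dosing. Single 25 uM duplicate screen, then concentration-response up to 50 uM; loss of signal vs DMSO.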

[10] = target: human Dual Specificity Protein Phosphatase 3 (DUSP3), DUSP3 (gene 1845) (UniProt P51452); assay: NVS_ENZ_hDUSP3: NovaScreen (NVS) Enzymatic Assay for human Dual Specificity Protein Phosphatase 3 (DUSP3) (AID 2283152);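 also: phosphatase activity of recombinant human DUSP3 on a fluorogenic substrate without cells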
In short: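 Cell-free fluorescence-intensity enzyme activity assay with recombinant protein and substrate; loss of signal fitted relative to DMSO baseline. Primary screen in duplicate at 25 uM, actives then run in concentration series; measured 0 h after dosing.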

[11] = target: human Casein Kinase 2- alpha 2 beta 2 (CK2a2b2), CSNK2A1 (gene 1457) (UniProt P68400); assay: NVS_ENZ_hCK2a2b2: NovaScreen (NVS) Enzymatic Assay for human Casein Kinase 2- alpha 2 beta 2 (CK2a2b2) (AID 2283147)
In short: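 Compounds were first screened in duplicate at 25 uM, and those passing the threshold were re-tested in concentration series up to a 50 uM maximum. Kinase activity of recombinant human CK2 α2β2 was measured 1 h after dosing by fluorescent substrate/product mobility-shift separation.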

[12] = target: Caspase-1 (Homo sapiens) (UniProt P29466); assay: NVS_ENZ_hCASP1: NovaScreen (NVS) Enzymatic Assay for human Caspase 1 (CASP1) (AID 2283132)
In short: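 Compounds were first tested in duplicate at 25 uM, with follow-up concentration series up to 50 uM. The bacterially expressed enzyme was read by fluorescence at 1 h post-dosing. Signal loss versus DMSO baseline indicates reduced enzyme activity.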

[13] = target: human Caspase 10 (CASP10), CASP10 (gene 843) (UniProt Q92851); assay: NVS_ENZ_hCASP10: NovaScreen (NVS) Enzymatic Assay for human Caspase 10 (CASP10) (AID 2283133)
In short: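 Fluorescence-intensity enzyme read-out of E. coli-expressed CASP10 activity, 1 h after compound. Single-point duplicates at 25 uM preceded concentration-response testing (top 50 uM) of hits; inhibition expressed as signal loss versus DMSO.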

[14] = target: human Acid Phosphatase 1 (ACP1), ACP1 (gene 52) (UniProt P24666); assay: NVS_ENZ_hACP1: NovaScreen (NVS) Enzymatic Assay for human Acid Phosphatase 1 (ACP1) (AID 2283136)
In short: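 Cell-free fluorescence read-out of phosphatase activity, substrate and product separated by mobility shift, taken 1.5 h after compound addition; protein produced in Sf9. Single 25 uM duplicate screen, followed by concentration series for actives, scored as signal loss relative to DMSO.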

[15] = target: human Aurora Kinase A - serine/threonine-protein Kinase 6 (AurA), AURKA (gene 6790) (UniProt O14965); assay: NVS_ENZ_hAurA: NovaScreen (NVS) Enzymatic Assay for human Aurora Kinase A - serine/threonine-protein Kinase 6 (AurA) (AID 2283142)
In short: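 Recombinant human AurA activity read by fluorescence after mobility-shift separation of product from substrate; 1 hour incubation. Chemicals first run in duplicate at 25 uM, then concentration series to 50 uM if over threshold; fitted relative to DMSO.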

[16] = target: human Colony Stimulating Factor 1 Receptor (CSF1R), CSF1R (gene 1436) (UniProt P07333); assay: NVS_ENZ_hCSF1R: NovaScreen (NVS) Enzymatic Assay for human Colony Stimulating Factor 1 Receptor (CSF1R) (AID 2283150)
In short: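 Compounds screened in duplicate at 25 uM, then concentration-response (top 50 uM) for those passing threshold such as 30% inhibition; recombinant CSF1R activity measured 1 h post-dosing via fluorescent substrate/product mobility-shift separation, loss of signal versus DMSO.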

[17] = target: human Epidermal Growth Factor Receptor (EGFR), EGFR (gene 1956) (UniProt P00533); assay: NVS_ENZ_hEGFR: NovaScreen (NVS) Enzymatic Assay for human Epidermal Growth Factor Receptor (EGFR) (AID 2283151)
In short: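 Cell-free kinase assay, fluorescence plus electrophoretic mobility shift separating substrate and product, read 1 hour after dosing; loss of signal vs DMSO. Duplicate screen at 25 uM, then concentration-response to 50 uM.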

[18] = target: human AKT serine/threonine Kinase 2 (AKT2), AKT2 (gene 208) (UniProt P31751); assay: NVS_ENZ_hAKT2: NovaScreen (NVS) Enzymatic Assay for human AKT serine/threonine Kinase 2 (AKT2) (AID 2283141)
In short: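 Cell-free fluorescence/electrophoretic mobility shift readout of recombinant human AKT2 activity, 1 h after chemical dosing. Duplicate primary screen at 25 uM, then singleton concentration-response up to 50 uM; loss of signal versus DMSO baseline.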

[19] = target: CDK2 (gene 1017) (UniProt P24941); assay: NVS_ENZ_hCDK2: NovaScreen (NVS) Enzymatic Assay for human Cyclin-Cependent Kinase 2 (CDK2) (AID 2283144)
In short: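 Compounds screened in duplicate at 25 uM, then in singleton concentration-response to a maximum of 50 uM, against recombinant CDK2; kinase activity read 1 hr after dosing by fluorescence with mobility-shift separation of substrate and product.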

Sequence of human Acetylcholinesterase (AChE), ACHE (gene 43) (P22303 whole entry, looked up): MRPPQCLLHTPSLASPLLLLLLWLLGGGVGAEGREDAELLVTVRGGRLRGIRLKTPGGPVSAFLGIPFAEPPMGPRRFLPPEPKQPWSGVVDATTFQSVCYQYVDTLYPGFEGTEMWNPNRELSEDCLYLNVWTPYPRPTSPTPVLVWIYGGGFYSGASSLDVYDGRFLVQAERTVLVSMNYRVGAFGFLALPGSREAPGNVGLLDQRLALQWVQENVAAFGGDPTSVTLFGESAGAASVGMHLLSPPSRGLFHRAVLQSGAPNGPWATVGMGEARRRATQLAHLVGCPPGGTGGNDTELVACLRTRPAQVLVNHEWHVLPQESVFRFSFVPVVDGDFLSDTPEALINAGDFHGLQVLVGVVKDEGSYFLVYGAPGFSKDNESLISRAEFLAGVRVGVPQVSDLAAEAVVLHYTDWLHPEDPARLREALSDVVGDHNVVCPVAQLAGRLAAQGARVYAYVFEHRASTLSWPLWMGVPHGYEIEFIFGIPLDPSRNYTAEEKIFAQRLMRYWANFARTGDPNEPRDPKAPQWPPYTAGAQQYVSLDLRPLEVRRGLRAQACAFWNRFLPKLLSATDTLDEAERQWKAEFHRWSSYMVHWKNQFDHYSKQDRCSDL
Sequence of human Casein Kinase 1-delta (CK1D), CSNK1D (gene 1453) (P48730 whole entry, looked up): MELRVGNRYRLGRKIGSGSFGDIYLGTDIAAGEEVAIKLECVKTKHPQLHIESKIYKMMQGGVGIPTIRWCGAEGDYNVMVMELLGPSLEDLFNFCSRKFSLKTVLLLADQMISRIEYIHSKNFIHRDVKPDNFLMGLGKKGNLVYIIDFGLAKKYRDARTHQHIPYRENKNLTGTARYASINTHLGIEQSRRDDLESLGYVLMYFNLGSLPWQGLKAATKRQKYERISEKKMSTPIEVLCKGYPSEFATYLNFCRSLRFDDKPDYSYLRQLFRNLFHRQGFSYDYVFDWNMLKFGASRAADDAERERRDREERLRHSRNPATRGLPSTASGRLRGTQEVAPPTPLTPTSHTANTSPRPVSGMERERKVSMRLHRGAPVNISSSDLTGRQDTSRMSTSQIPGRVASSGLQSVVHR
Sequence of human AMP-activated Protein Kinase, alpha 1 (AMPKa1), PRKAA1 (gene 5562) (Q13131 whole entry, looked up): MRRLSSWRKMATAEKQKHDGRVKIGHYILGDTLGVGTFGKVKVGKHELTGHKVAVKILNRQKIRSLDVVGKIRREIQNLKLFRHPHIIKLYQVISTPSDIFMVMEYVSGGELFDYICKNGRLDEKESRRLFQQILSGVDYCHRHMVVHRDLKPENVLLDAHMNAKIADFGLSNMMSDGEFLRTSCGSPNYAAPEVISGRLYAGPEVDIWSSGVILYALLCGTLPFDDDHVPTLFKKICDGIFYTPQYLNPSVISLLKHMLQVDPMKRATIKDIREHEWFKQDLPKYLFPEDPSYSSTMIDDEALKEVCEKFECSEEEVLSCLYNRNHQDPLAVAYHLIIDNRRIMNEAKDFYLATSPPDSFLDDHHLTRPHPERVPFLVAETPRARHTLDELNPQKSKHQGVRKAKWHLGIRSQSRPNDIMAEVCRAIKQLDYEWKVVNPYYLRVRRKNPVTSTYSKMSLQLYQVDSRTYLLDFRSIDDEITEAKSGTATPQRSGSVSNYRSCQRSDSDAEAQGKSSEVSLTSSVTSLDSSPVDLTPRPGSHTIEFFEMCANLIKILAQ
Sequence of Caspase-3 (Homo sapiens) (P42574 whole entry, looked up): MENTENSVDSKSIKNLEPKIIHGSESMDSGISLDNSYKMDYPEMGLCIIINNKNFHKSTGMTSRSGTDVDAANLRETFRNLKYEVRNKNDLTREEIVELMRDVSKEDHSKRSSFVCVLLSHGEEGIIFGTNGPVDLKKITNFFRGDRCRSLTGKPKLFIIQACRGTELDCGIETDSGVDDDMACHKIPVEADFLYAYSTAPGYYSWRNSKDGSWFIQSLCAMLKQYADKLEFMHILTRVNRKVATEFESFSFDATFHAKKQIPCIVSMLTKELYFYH
Sequence of human Caspase 8 (CASP8), CASP8 (gene 841) (Q14790 whole entry, looked up): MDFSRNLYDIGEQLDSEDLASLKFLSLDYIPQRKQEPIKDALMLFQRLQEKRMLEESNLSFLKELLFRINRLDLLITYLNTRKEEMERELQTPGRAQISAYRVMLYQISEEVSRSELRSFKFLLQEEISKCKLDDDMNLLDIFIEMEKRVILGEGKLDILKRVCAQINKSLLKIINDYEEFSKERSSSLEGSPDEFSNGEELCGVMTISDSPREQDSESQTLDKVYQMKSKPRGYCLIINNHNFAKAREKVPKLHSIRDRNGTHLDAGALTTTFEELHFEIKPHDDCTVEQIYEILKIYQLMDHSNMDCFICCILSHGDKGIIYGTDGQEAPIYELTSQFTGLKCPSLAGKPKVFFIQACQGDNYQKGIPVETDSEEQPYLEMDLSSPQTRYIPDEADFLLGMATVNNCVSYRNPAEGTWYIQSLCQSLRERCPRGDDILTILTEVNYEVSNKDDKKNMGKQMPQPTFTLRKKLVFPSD
Sequence of human Dual Specificity Protein Phosphatase 3 (DUSP3), DUSP3 (gene 1845) (P51452 whole entry, looked up): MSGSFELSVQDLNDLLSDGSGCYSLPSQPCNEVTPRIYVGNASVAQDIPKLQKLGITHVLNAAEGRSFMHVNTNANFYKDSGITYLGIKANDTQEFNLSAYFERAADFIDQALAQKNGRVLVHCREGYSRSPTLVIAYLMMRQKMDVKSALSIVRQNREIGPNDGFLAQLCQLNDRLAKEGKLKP
Sequence of human Elastase, ELANE (gene 1991) (P08246 whole entry, looked up): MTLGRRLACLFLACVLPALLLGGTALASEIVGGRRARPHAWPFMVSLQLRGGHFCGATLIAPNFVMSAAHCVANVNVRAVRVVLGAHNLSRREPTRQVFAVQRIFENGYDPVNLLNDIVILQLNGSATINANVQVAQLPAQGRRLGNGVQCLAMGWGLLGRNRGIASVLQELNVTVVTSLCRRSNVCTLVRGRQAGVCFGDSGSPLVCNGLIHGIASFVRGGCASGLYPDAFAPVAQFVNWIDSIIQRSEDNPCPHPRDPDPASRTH
Sequence of human Beta-secretase (BACE), BACE1 (gene 23621) (P56817 whole entry, looked up): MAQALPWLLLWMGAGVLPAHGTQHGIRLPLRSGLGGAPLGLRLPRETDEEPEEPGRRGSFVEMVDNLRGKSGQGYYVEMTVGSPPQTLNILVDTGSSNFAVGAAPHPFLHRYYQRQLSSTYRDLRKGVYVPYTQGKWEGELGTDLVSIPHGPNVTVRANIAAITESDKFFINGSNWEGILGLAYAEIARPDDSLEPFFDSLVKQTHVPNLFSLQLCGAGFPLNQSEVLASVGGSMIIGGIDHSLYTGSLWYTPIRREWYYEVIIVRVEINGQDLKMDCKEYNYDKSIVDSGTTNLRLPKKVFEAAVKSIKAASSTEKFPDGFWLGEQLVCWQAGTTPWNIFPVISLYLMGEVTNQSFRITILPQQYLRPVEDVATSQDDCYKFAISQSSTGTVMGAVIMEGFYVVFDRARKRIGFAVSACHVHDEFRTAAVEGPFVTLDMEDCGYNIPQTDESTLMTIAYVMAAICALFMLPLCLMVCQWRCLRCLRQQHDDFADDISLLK
Sequence of human Caspase 10 (CASP10), CASP10 (gene 843) (Q92851 whole entry, looked up): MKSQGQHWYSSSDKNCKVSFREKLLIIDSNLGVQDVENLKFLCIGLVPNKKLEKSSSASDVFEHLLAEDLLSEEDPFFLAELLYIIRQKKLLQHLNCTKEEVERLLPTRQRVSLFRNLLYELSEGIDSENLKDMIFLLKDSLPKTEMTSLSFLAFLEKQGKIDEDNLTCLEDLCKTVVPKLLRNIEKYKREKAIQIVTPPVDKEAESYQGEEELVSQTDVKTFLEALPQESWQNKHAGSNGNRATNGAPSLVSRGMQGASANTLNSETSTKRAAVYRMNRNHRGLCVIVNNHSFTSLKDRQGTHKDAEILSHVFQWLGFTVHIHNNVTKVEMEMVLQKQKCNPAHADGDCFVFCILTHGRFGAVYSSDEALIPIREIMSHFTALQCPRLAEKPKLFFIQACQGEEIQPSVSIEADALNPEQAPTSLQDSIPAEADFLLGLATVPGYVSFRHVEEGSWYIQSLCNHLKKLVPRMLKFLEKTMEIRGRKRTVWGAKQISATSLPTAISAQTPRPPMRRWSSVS
Sequence of human Colony Stimulating Factor 1 Receptor (CSF1R), CSF1R (gene 1436) (P07333 whole entry, looked up): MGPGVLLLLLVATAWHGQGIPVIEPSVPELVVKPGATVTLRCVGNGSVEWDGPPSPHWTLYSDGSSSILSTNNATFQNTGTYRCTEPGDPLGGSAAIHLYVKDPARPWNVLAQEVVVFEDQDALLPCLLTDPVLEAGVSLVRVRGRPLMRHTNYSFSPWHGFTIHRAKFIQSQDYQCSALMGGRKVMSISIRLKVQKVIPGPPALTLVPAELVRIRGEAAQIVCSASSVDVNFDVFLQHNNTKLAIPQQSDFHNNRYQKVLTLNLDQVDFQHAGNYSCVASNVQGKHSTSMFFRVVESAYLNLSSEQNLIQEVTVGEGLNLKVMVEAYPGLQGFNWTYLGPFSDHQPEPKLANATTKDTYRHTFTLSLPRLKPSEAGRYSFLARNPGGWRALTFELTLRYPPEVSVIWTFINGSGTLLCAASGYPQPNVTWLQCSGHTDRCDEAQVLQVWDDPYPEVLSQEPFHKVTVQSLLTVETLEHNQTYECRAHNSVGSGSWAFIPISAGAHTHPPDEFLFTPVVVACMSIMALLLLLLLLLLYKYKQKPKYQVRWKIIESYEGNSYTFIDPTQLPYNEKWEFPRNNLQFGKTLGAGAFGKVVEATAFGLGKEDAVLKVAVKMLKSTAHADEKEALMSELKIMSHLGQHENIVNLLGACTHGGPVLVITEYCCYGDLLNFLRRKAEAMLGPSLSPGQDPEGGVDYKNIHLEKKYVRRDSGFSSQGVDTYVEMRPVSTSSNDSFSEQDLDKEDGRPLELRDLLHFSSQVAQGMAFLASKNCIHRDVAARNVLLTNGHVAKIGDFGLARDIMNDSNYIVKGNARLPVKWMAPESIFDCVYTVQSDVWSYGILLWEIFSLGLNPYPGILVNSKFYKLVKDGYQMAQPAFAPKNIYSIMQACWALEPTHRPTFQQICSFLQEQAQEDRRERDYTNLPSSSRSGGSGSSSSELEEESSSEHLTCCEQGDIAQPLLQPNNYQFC
Sequence of human Acid Phosphatase 1 (ACP1), ACP1 (gene 52) (P24666 whole entry, looked up): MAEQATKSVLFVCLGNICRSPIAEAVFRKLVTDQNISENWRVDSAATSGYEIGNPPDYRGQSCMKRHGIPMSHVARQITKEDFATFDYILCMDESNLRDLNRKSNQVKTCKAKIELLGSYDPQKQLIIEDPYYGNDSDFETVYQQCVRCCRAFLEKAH

## C[C@H]1[C@H](c2ccc(Cl)cc2)SC(=O)N1C(=O)NC1CCCCC1
[1]
  outcome: inactive
[2]
  outcome: inactive

## COP(=S)(OC)Oc1ccc([N+](=O)[O-])cc1
[3]
  outcome: inactive
[4]
  outcome: inactive

## COc1nn(CSP(=S)(OC)OC)c(=O)s1
[2]
  outcome: inactive

## [2H]C1([2H])[n+]2ccccc2-c2cccc[n+]2C1([2H])[2H]
[3]
  outcome: inactive

## Oc1ccc(Cl)cc1Cc1ccccc1
[5]
  outcome: inactive
[6]
  outcome: inactive
[7]
  outcome: inactive
[8]
  AC50: 18.9 µM (active) [middle of 6 runs]
[9]
  AC50: 25.2 µM (active) and 21.9 µM (active)
[10]
  outcome: inactive

## O=C(O)CCCOc1ccc(Cl)cc1Cl
[11]
  AC50: 19 µM (active)

## O=S(=O)(O)C(F)(F)C(F)(F)C(F)(F)C(F)(F)C(F)(F)C(F)(F)C(F)(F)C(F)(F)F
[5]
  AC50: 15.7 µM (active) and 5.63 µM (active)
[12]
  outcome: inactive
[13]
  outcome: inactive
[14]
  AC50: 24.7 µM (active)
[6]
  AC50: 26.7 µM (active) [middle of 4 runs]
[7]
  AC50: 46.7 µM (active)
[8]
  AC50: 2.29 µM (active) and 2.36 µM (active) and 8.91 µM (active)
[15]
  AC50: 25.4 µM (active) and 27.4 µM (active)
[2]
  outcome: inactive
[9]
  AC50: 22 µM (active) and 39 µM (active)
[16]
  AC50: 18.6 µM (active) and 43.9 µM (active)
[17]
  AC50: 25 µM (active) and 17.4 µM (active)
[10]
  AC50: 35.6 µM (active)
  outcome: inactive
[4]
  outcome: inactive

## CC(C)(C)C(O)C(Oc1ccc(Cl)cc1)n1cncn1 (stereo not given)
[5]
  outcome: inactive
[14]
  outcome: inactive
[16]
  outcome: inactive

## CN1CSC(=S)N(C)C1
[12]
  outcome: inactive
[18]
  outcome: inactive
[19]
  outcome: inactive

## O=C(NC(=O)c1c(F)cccc1F)Nc1ccc(OC(F)(F)C(F)OC(F)(F)F)c(Cl)c1 (stereo not given)
[4]
  outcome: inactive

## CCOC1Oc2ccc(OS(C)(=O)=O)cc2C1(C)C (stereo not given)
[1]
  outcome: inactive
[16]
  outcome: inactive

## O=C(O)COc1ccc(Cl)cc1Cl
[11]
  AC50: 19.7 µM (active)

## O=C1c2ccccc2C(=O)N1SC(Cl)(Cl)Cl
[1]
  outcome: inactive
[2]
  outcome: inactive

## CC(C)N(C(=O)COc1nnc(C(F)(F)F)s1)c1ccc(F)cc1
[3]
  AC50: 16.5 µM (active)
[19]
  outcome: inactive

## Clc1ccccc1-c1nnc(-c2ccccc2Cl)nn1
[18]
  outcome: inactive

## CCC(C)(C)C(=O)OC1=C(c2ccc(Cl)cc2Cl)C(=O)OC12CCCCC2
[8]
  AC50: 17.6 µM (active)
[15]
  outcome: inactive
